# Screening data from PubChem.
# S-ASM inh: Inhibitors of Secretory Acid Sphingomyelinase (S-ASM): qHTS. actives 0.006% (n = 340,000). Potency, µM (series often up to 57.5 µM), most hits filed as inhibitors. Sphingomyelin phosphodiesterase (Homo sapiens), P17405. placental ASM, HMU-PC fluorogenic substrate, 60 min
# Target sequence (P17405 47-631 limits assumed): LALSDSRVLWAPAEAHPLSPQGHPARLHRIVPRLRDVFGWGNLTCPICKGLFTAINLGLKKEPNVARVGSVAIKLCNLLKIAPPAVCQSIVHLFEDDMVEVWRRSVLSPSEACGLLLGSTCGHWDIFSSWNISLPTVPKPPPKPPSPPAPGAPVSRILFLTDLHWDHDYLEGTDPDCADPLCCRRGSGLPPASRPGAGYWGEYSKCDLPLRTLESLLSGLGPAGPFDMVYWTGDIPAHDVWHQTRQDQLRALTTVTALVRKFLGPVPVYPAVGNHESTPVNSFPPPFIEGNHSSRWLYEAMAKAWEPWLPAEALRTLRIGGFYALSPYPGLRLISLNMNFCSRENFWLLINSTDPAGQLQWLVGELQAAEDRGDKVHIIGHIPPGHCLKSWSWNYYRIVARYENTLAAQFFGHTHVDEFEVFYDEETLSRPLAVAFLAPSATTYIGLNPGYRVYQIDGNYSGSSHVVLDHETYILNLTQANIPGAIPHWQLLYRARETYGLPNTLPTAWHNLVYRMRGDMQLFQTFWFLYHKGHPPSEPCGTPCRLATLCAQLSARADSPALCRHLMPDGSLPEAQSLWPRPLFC
#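 Fluorescence read-out (Ex 386 nm, Em 447 nm) after stopping the reaction at pH 10. Enzyme: ASM from human placenta; substrate HMU-PC0, 9 uM final; 60 min, 37 °C. Compound preincubation 10 min, ambient temperature.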
# HepG2 tox: qHTS for Inhibitors of TGF-b: Cytotox Counterscreen. HepG2 CAGA-GFP viability, ATP luminescence, 18 h. Potency, µM (top dose mostly 46.1 µM), hits mostly cytotoxic. actives 0.76% (n = 410,000)
#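 HepG2 CAGA-GFP cells (1000/well, DMEM with 1% FBS) received compound, then TGF-beta at 500 pg/mL final, and were incubated 18 hours at 37 degrees C. Viability was read by CellTiter-Glo luminescence. Media-only wells were set as complete cell-killing and DMSO as no toxicity.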
# TGFb SMAD3 inh: qHTS for Inhibitors of TGF-b; HepG2 CAGA-GFP TGF-b/SMAD3 reporter, GFP fluorescence, 18 h; TGF-beta stimulated, 500 pg/mL final; Potency, µM (top dose mostly 46.1 µM), most hits filed as inhibitors; AID 588855, 2011; actives 1.2% (n = 410,000); note: nearly all actives have a fitted effect of over 65% in size
#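 HEPG2 CAGA-GFP reporter cells (1000/well, DMEM with 1% FBS) received compounds, then recombinant TGF-beta at 500 pg/mL final for 18 hours at 37 degrees C. Per-cell GFP summed per well was normalised to unstimulated and stimulated DMSO controls before curve fitting.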
# DT40 TDP1 CPT: qHTS for Inhibitors of human tyrosyl-DNA phosphodiesterase 1 (TDP1): qHTS in cells in presence of CPT | actives 12% (n = 420,000) | Potency, µM (top dose mostly 46.2 µM), actives largely listed as inhibitors | chicken DT40 Tdp1-/-;hTDP1 cells + 20 nM CPT, ATP luminescence, 48 h; note: nearly all actives have a fitted effect of over 55% in size
#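 Chicken DT40 Tdp1-/- cells stably complemented with human TDP1 were seeded at 400 cells/well in medium containing 20 nM camptothecin, exposed to pin-transferred compounds, and grown at 37 °C for at least 48 hr. Viability was read as ATP luminescence.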
# IL1B secr inh: qHTS for Inhibitors of Inflammasome Signaling: IL-1-beta AlphaLISA Primary Screen | THP-1 LPS/ATP IL-1B secretion, AlphaLISA, 16 h; stronger effect = lower value | activity change, % at 57.5 µM | actives 4.7% (n = 360,000) | AID 743279, 2014; in the data active = activity change below about -50%; inconclusive = mostly about -30% to -49%
#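 THP-1 cells pretreated 1 hr with compounds (up to 57.5 uM final), then stimulated with LPS (250 ng/mL final) plus ATP (1.25 mM final); secreted IL-1B measured by AlphaLISA after 16 hr, decreased signal indicating inhibition.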
# DT40 TDP1 no CPT: qHTS for Inhibitors of human tyrosyl-DNA phosphodiesterase 1 (TDP1): qHTS in cells in absence of CPT | DT40 Tdp1-/- hTDP1 cells, no CPT, ATP luminescence, 48 h | Potency, µM (top dose mostly 46.2 µM), actives largely listed as inhibitors | AID 686978, 2013 | actives 15% (n = 420,000); note: nearly all actives have a fitted effect of over 55% in size
#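 No-CPT arm: Tdp1-/-;hTDP1 DT40 cells (400/well) plus compounds, incubated ≥48 hr at 37 °C. Readout CellTiter-Glo luminescence.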
# Hits are given with their value; – = inactive; ? = inconclusive; · = no result given; [ ] = dose if it differs, or a comment. This is a sample that favours compounds with a hit; in the whole collection about 19% have one here. Unless noted, calls come from the whole dose curve; as a rule, active = well fitted curve in the direction sought with a large enough effect; inconclusive = small, poorly fitted or top-dose-only effect, or another doubt; inactive = no such curve, though single readings can be large; an effect the other way counts as inactive or inconclusive.
SMILES,S-ASM inh,HepG2 tox,TGFb SMAD3 inh,DT40 TDP1 CPT,IL1B secr inh,DT40 TDP1 no CPT
CCNC(=O)CSc1nnc(C2CC2)n1-c1ccccc1,–,–,–,–,–,–
CCC(=O)N1c2ccc(S(=O)(=O)N3CCOCC3)cc2CC1C (stereo unspecified),–,–,–,–,–,–
CCc1ccc(NC(=O)Cn2nc3c4ccccc4n(Cc4ccccc4)cc-3c2=O)cc1,·,–,–,–,·,–
COCn1cnc(-c2ccccc2)c1-c1ccccc1,–,–,–,–,–,?
CCOC(=O)c1c(C)oc2nc(C)nc(N3CCN(c4cc(Cl)ccc4C)CC3)c12,·,–,?,4.6µM,·,21µM
Cc1cccc(C)c1NS(=O)(=O)c1cc2c3c(c1)CC(=O)N3CCC2,–,–,–,–,–,–
CCOC(=O)c1cnc(SCC(=O)Nc2cc(OC)cc(OC)c2)nc1N,–,–,–,8.2µM,–,8.2µM
CC(C)Cn1nc(NS(=O)(=O)c2cccc3nonc23)c2cc3ccccc3nc21,–,–,–,–,–,–
COCCNC(=O)c1c[nH]c2ccc(S(=O)(=O)N3CCc4ccccc43)cc2c1=O,–,–,–,15µM,?,6.5µM
Cc1ccc(SCCNC(=O)CN(c2ccccc2)S(=O)(=O)N(C)C)cc1,·,–,?,–,·,?
CC(=O)Nc1ccc(OCCCN2CCC(C(O)(c3ccccc3)c3ccccc3)CC2)cc1,·,·,·,?,–,?
COC(=O)[C@@H]1CCCN1Cc1ccc2c(c1)CN(Cc1coc3ccc(C)cc3c1=O)CCO2,·,·,·,–[9.04 µM],·,?
CCCCC(=O)/C=C/n1c(=S)oc2ccccc21,–,–,5µM,5.2µM,-101,4.1µM
CC(C)N(C(=O)[C@H]1C[C@H](CC(=O)NCc2ccco2)C(=O)N2CCc3c([nH]c4ccc(Cl)cc34)[C@]12C)C(C)C,–,–,11µM,?,–,?
Cc1cccc(CCN(C(=O)Cc2cccs2)C(C(=O)NC2CCCCC2)c2cccnc2)c1 (stereo unspecified),–,–,–,5.8µM,?,?
CC1CCCCC1NC(=O)c1ccc(NS(=O)(=O)c2ccc3[nH]c(=O)[nH]c3c2)cc1 (stereo unspecified),–,–,–,?,–,–
O=C(CCl)Nc1ccc(N=Nc2ccccc2)cc1,–,22µM,?,2.9µM,-98,?
COc1ccc(N2CCN(C(=O)COC(=O)CNC(=O)c3ccc(C)cc3)CC2)cc1,–,–,–,–,–,–
CCOc1ccc(NC(=O)CSc2nnc(CNC(=O)C34CC5CC(CC(C5)C3)C4)n2CC)cc1,·,–,–,?,·,?
CCCNC(=O)C1(C)CCN(C(=O)c2c(F)ccc(C)c2F)C1 (stereo unspecified),·,–,–,–,–,–
CCCOc1ccc(CNC(=O)c2ccc3nc(N4CCOCC4)sc3c2)cc1,–,–,–,–,–,–
COc1ccc(CCn2c(N)c(C#N)c3nc4ccccc4nc32)cc1OC,–,–,–,20.6µM,–,13µM
COc1ccccc1N(C)S(=O)(=O)c1ccc(C(=O)N2CCCC(C(F)(F)F)C2)cc1 (stereo unspecified),–,–,–,?,–,18µM
Cc1ccc(CC(=O)O/N=C(\N)c2ccncc2)cc1,–,–,–,–,–,–
CCOC(=O)c1ccc(NC(=O)c2nc[nH]c2C(=O)N2CCc3ccccc3C2)cc1,–,–,–,11.6µM,–,13µM
SMILES,S-ASM inh,HepG2 tox,TGFb SMAD3 inh,DT40 TDP1 CPT,IL1B secr inh,DT40 TDP1 no CPT
CCOc1ccc(C(=O)NCc2cccnc2)cc1[N+](=O)[O-],–,–,?,–,–,–
O=C(NCCN1CCC(n2c(=O)[nH]c3ccccc32)CC1)c1cccc2c1-c1ccccc1C2=O,·,·,·,?,-95,21µM
OC(COc1ccccc1)CN1CCN(C(c2ccccc2)c2ccccc2)CC1 (stereo unspecified),–,–,14µM,?,?,?
COc1ccc(CNc2nn3c(-c4cccc(C(=O)N(C)C)c4)cnc3s2)cc1,·,–,?,23µM,?,18µM
Cc1ccc(-n2cc(C(=O)Oc3ccc(F)cc3)c3ccccc3c2=O)cc1,·,–,–,16.4µM,·,?
CC(=O)c1ccc(NC(=O)/C=C/c2ccc(C)o2)cc1,·,–,–,15µM,·,?
